Here are results for 15 compounds from PubChem BioAssay (NCI).

The panel holds about 83,000 compounds, 20% with a hit somewhere; the sample as a whole holds those more often.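 48-hour exposure, single concentration, 96-well plates; percent growth endpoint where 0 means no net growth. Active: below 10.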 A number with no mark means an inactive call. Activity calls are given as the source filed them.

The experiment relates to HL-60(TB) leukemia. Put plainly: NCI-60 one-dose screen, 48 h (100 = growth as untreated, 0 = no growth, -100 = all killed). Particulars: 10 µM unless noted.
Consider `COc1cc(-c2csc(NC(=O)c3cc(F)cc(C(F)(F)F)c3)n2)cc(OC)c1OC`, for which the growth was 14%.
Regarding `OC(c1cc2ccc(C(F)(F)F)cc2c2cc(C(F)(F)F)ccc12)C1CCCCN1` (stereo not given), the growth is -72.8% (active).
Then `NS(=O)(=O)c1ccc(N2N=C(c3cccs3)CC2c2ccccc2O)cc1` (stereo not given), with -25.9% (active); and `CC1(C)C2CCC(O)(C(=O)O)C1C2` (stereo not given), with 107%.
`CN=C1C=CC(=C(c2ccc(N(C)C)cc2)c2ccc(N(C)C)cc2)C=C1`: the growth is -1.23% (active).
`Cn1/c(=N/NC(N)=S)ccc2ccccc21`: the growth is 106%.
As to `Cc1cc(=O)[nH]c(N/N=C/c2ccccc2O)n1`, the growth was 71.3%.
For `O=c1c2ccccc2n2cnc3ccc(Cl)c1c32`, the growth is 82.6%.
Then `CCOC(=O)Cc1cc(Br)c(OCc2ccccc2)c(Br)c1`, with 71.7%; and `Cc1ccc(C2CC(c3cccc(Nc4ccncc4)c3)=NN2c2ccccc2)cc1` (stereo not given), with -56.6% (active); and `O=C(O)C[C@H](O)C[C@H](O)/C=C/c1c(C2CC2)nc2ccccc2c1-c1ccc(F)cc1`, with 66.2%.
Turning to `CCCC(C)c1cc(Cc2cc(Cl)cc(Cl)c2O)c(O)c(Cc2cc(Cl)cc(Cl)c2O)c1` (stereo not given), the growth was 4.98% (active).
On to `c1cc2ccc3cc2cc1CNCCOCCNCc1ccc2ccc(cc2c1)CNCCOCCNC3`, for which the growth is 15.9%.
For the compound `C=CCn1c2ccccc2c2c3c(c4c5ccccc5n(CC=C)c4c21)C(=O)N(O)C3=O`, the growth is -39.5% (active).
Then `C#CCNC(=O)[C@H](Cc1ccccc1)NC(=O)[C@]12CC[C@@H](C(=C)C)[C@@H]1[C@H]1CC[C@@H]3[C@@]4(C)Cc5c([nH]c6ccccc56)C(C)(C)[C@@H]4CC[C@@]3(C)[C@]1(C)CC2`, with 93.1%.
